# Results taken from PubChem BioAssay.
# Calls of active or inactive are those of the source. The rule behind the calls is not given here.
# Biological target: Pantothenate synthetase (Mycobacterium tuberculosis (strain ATCC 25618 / H37Rv)) (UniProt P9WIL5)
# Assay: Recombinant Mtb pantothenate synthetase (PanC) inhibitors, coupled enzyme, confirmatory (AID 375);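 note: 0% = full reaction with vehicle and 100% = no enzyme background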
# Settings: coupled enzyme assay; at 10 µM, hits give high values
# Chain of Pantothenate synthetase (Mycobacterium tuberculosis (strain ATCC 25618 / H37Rv)) (P9WIL5 whole entry, looked up): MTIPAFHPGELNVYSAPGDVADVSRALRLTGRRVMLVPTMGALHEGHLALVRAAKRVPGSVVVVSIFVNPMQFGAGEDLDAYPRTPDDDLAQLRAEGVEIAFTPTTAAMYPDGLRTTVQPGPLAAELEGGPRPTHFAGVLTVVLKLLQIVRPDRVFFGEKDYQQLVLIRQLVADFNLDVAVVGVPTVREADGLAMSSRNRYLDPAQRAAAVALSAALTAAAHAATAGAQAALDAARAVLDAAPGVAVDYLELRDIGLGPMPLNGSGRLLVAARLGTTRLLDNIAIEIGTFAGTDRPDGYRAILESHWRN
row,SMILES,inhibition
1,CC(C)(C)n1nc2c(c1NC(=O)COc1ccc(Cl)cc1)CSC2,0% (inactive)
2,O=C(CSc1ccc(-c2ccccc2)nn1)N1CCOCC1,0% (inactive)
3,O=C(CN(Cc1ccc(F)cc1)C(=O)c1ccco1)NCc1ccc(F)cc1,0% (inactive)
